A selection: hits, their analogues and other compounds. The true share with any hit is near 2%.
BJeLR viability – BJeLR cell viability loss. BJeLR (HRASV12) viability, CellTiter-Glo ATP luminescence, 48 h. inhibition, % (concentration not given with the values). 0.17% of 300,000 active; in the data active = inhibition above about 50%
CCHF vOTU inh – blocks the CCHF virus ovarian tumor domain protease; CCHFV vOTU protease, Pep-AMC fluorescence; inhibition, % at 11.5 µM; 0.55% of 370,000 active; in the data active = inhibition above about 30%; note: 0% = vehicle wells with enzyme and 100% = no enzyme wells
Yp Topo-I inh – blocks Yersinia pestis topoisomerase I activity | Y. pestis Topo-I cleavage product accumulation, plate reader | activity, % at 10 µM | 0.064% of 360,000 active | AID 504884; in the data active = activity above about 50%, passing the limit was not always enough
PrP 5UTR inh – inhibition of PrP 5' UTR reporter expression | 0.35% of 340,000 active | AID 488862 | inhibition, % (concentration not given with the values) | cell-based PrP 5' UTR mRNA reporter, plate reader; in the data active = inhibition above about 52%; note: 0 = median of the neutral control wells
PrPC surface inh – inhibitors of human cell surface prion protein PrPC. P04156. TR-FRET read-out. inhibition, % at 13.8 µM. 0.43% of 370,000 active. AID 720596; in the data active = inhibition above about 24%; note: 0% = median of the test wells and 100% = reference compound wells
PfHsp40 rescue – restores yeast growth despite PfHsp40 toxicity | S. cerevisiae expressing PfHsp40, growth rescue, ATP luminescence | growth rescue, % at 12.5 µM | 0.68% of 340,000 active; in the data active = growth rescue above about 28%, passing the limit was not always enough;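 note: yeast W303a lacking pdr1 and pdr3 grown in galactose medium; growth measured after three days at 30 °C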
* marks the source's active call; other numbers are inactive results; ? = inconclusive; · = no result given.

SMILES | BJeLR viability | CCHF vOTU inh | Yp Topo-I inh | PrP 5UTR inh | PrPC surface inh | PfHsp40 rescue
COc1ccc(-c2cn3c(C)c(C(=O)Nc4ccncc4)sc3n2)cc1 | -0.2 | -0.8 | 25.2 | -8.9 | 10.2 | 0.3
CC(=O)C1(C(=O)NC2CCCC2)CC(c2ccccc2C(F)(F)F)=NO1 (stereo not drawn) | · | -1.1 | · | · | -3.6 | ·
C/C(=N\NC(=S)NCCc1ccccc1)c1ccc(C)cc1 | -5.9 | 8.8 | 0.8 | -21.4 | -4.7 | 30.3*
CCOc1cc(C2CC(=O)N3CN(C4CCCCC4)CSC3=C2C#N)ccc1O (stereo not drawn) | -7.7 | 11.9 | 6.4 | -16.0 | 0.8 | 0.8
CC(C)[C@H](NC(=O)c1ccc(Cl)c(Cl)c1)C(=O)N1CCC[C@H]1C(=O)NCCc1ccccc1Cl | · | 3.2 | · | · | 0.6 | ·
CC(C)N1CC2(CC(c3ccccc3C(F)(F)F)=NO2)CN1C(=O)c1ccc(C(C)(C)C)cc1 (stereo not drawn) | · | 16.9 | 26.1 | · | -4.2 | ·
CCN(CC)C(=O)CC[C@H]1CC[C@]2(CCCN(Cc3ccncc3)C2)O1 | · | -5.4 | · | · | -1.3 | ·
Cc1ccc(C[n+]2c(-c3ccc(C)cc3)cc(-c3ccc(C)cc3)cc2-c2ccc(C)cc2)cc1 | 60.4* | · | 15.1 | 50.5 | · | ?
O=C(CCCCCN1C(=O)c2cccc3cccc(c23)C1=O)NCc1cccnc1 | 80.3* | -10.9 | 0.9 | · | -1.9 | ·
C=CS(=O)(=O)N(Cc1ccc(F)cc1)C(=C)C(=O)OC | · | 1.7 | · | · | 53.3* | ·
NC(=O)NN=C1CCC(O)CC1CC(=O)O (stereo not drawn) | · | -6.4 | · | · | 2.1 | ·
CCOc1cc([N+](=O)[O-])cc(/C=N/NC(=O)c2c(-c3ccccc3)noc2C)c1O | 3.1 | · | -6.4 | -13.6 | · | 260.7*
CNc1ccccc1/C(O)=C(\C#N)C(=O)NCc1cccc2ccccc12 | · | 4.3 | · | · | -6.1 | ·
O=C1OCCN1C(=O)[C@H]1[C@H](c2ccc([N+](=O)[O-])cc2)C(c2ccc(F)cc2)=NN1c1ccc(Br)cc1 | · | 31.7* | -7.4 | -17.8 | -2.1 | -0.4
Cc1ccc(-n2ncc3c2CC(C)(C)CC3NC(=O)c2c(C)noc2C)cc1 (stereo not drawn) | 3.3 | 1.0 | 18.0 | -5.4 | 1.1 | 91.0*
O=C(COC(=O)c1ccccc1C(=O)c1ccccc1)Nc1ccc(SC(F)F)cc1 | -13.7 | -2.2 | 30.5 | -11.8 | 1.4 | 94.2*
Cc1ccccc1NC(=O)Cc1nc(COC(=O)c2ccc([N+](=O)[O-])cc2)cs1 | · | 5.8 | 1.8 | 0.8 | -7.3 | -2.2
COc1cc(C2Nc3cccc4cccc(c34)N2)cc(OC)c1OC(C)=O | -10.7 | 3.4 | -12.6 | -14.6 | 0.2 | -0.2
O=C(Nc1ccn(CCCN(CCCn2ccc(NC(=O)OCc3ccccc3)nc2=O)CCc2cc3ccccc3[nH]2)c(=O)n1)OCc1ccccc1 | · | 12.0 | 77.0* | -19.8 | -1.7 | -1.0
Cc1ccc(-c2c(NC(=O)Nc3ccc(F)cc3)nc3ncccn23)cc1 | · | -10.3 | · | · | 8.3 | ·
O=S(=O)(c1ccc(C(F)(F)F)cc1)N1CCCc2nc(-c3ccc(Br)cc3)ccc21 | · | -4.5 | · | · | 14.7 | ·
COC(=O)[C@]12C[C@H](CC(=O)NCCc3ccccc3OC)C(=O)N(CCC3=CCCCC3)C1=C[C@H](COCc1ccccc1)O[C@@H]2C | · | 10.5 | · | · | -2.4 | ·
Cc1ccc(COC(=O)c2cc([N+](=O)[O-])ccc2N2CCOCC2)cc1 | 44.1 | 22.6 | 22.0 | 77.1* | -4.5 | -1.2
COc1ccc(/C=C2\CN(Cc3ccccc3)C/C(=C\c3ccc(OC)c(O)c3)C2=O)cc1O | 69.4* | 6.1 | 7.9 | 15.7 | -8.0 | -1.4
CCCCN1CC(N2CCCC2)CS1(=O)=O (stereo not drawn) | · | 7.1 | · | · | -0.5 | ·
SMILES | BJeLR viability | CCHF vOTU inh | Yp Topo-I inh | PrP 5UTR inh | PrPC surface inh | PfHsp40 rescue
COc1ccccc1NC(=O)Nc1nnc(CC(=O)Nc2ccccc2C)s1 | -1.4 | -6.0 | 1.7 | 76.5* | 4.8 | -0.6
COc1cc(-c2noc(C)c2C#Cc2ccc(N)cc2)cc(OC)c1OC | 23.0 | 6.4 | 17.9 | 65.0* | 12.2 | -0.4
CCn1c(COc2ccc(C)cc2)nnc1SCc1cccc(C(F)(F)F)c1 | · | 29.0 | · | · | 1.7 | ·
C=CCn1c2ccccc2c(=O)c2cc(C#Cc3ccsc3)ccc21 | -4.6 | · | · | · | · | ·
Oc1ccc(CNc2ccccc2F)c2cccnc12 | -10.9 | 13.6 | -7.7 | 20.0 | -1.7 | 39.2*
O=c1c(O)c(-c2ccccc2)oc2ccccc12 | · | 6.3 | 1.9 | -27.0 | -1.8 | 219.5*
N#Cc1ccc(NC(=O)OC2CC3CC2[C@H]2CCCCN2C3)cc1 (stereo partly drawn) | · | -7.2 | · | · | -7.6 | ·
Cc1cc(/C=C2\SC(=S)NC2=O)c(C)n1-c1cccc(O)c1 | -12.1 | 23.2 | -6.3 | -45.6 | -2.6 | 239.6*
